Values joined by “and” are separate entries in the source; they are usually repeats but may differ in a detail not shown here. Identical values can stand only once. Inconclusive results are not listed. Some structures have more than one record in an assay (separate samples or runs), and their calls can disagree. Active and inactive are the calls of the source. Unless noted, the call rests on the fitted dose curve; in most records, active means well fitted curve in the direction sought with a large enough effect in the repeat runs; inconclusive means weak or mixed curves; inactive means no such curve, though single readings can be large; an effect the other way counts as inactive or inconclusive.
What was measured:
[1] = qHTS assay to identify small molecule antagonists of the thyroid receptor (TR) signaling pathway (AID 743065); further: nearly all actives have a fitted effect of over 55% in size; further: potency means the concentration at half of the fitted maximal effect
How it was run: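 Antagonism measured as loss of luciferase signal in GH3 cells stably carrying a TRE-luciferase reporter, co-treated with compound and T3 (1 nM final) for 23.5 h at 37 C. Viability was read in the same well by CellTiter-Fluor.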

[2] = system: thyroid hormone receptor (rat, GH3 cells); assay: qHTS assay to identify small molecule agonists of the thyroid receptor (TR) signaling pathway (AID 743066; calls by dose curve)
[3] = biological target: Estrogen receptor (Homo sapiens) (UniProt P03372); assay: qHTS assay to identify small molecule antagonists of the estrogen receptor alpha (ER-alpha) signaling pathway (AID 743069; active means well fitted curve in the direction sought with a large enough effect in the signal ratio in the repeat runs, not every such curve was filed as active; the % refers to the signal ratio)
Estrogen receptor (Homo sapiens), sequence (P03372 whole entry, looked up): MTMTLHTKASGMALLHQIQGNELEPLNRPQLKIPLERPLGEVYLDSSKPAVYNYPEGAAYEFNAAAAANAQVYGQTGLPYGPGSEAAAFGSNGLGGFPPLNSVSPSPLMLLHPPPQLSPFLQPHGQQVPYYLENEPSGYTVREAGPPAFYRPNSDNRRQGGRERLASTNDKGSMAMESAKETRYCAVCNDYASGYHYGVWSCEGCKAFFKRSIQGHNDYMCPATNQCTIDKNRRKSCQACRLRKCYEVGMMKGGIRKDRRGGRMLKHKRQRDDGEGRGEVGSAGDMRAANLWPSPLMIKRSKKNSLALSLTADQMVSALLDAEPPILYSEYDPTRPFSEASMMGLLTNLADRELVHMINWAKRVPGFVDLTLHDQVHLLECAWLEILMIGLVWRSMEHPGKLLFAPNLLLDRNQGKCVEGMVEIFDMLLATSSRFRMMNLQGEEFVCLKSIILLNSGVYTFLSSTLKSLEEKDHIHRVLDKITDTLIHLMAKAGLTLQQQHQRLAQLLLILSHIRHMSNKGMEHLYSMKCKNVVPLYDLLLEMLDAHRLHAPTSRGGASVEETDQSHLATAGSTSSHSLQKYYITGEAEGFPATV
How it was run: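 Antagonist mode: compounds in DMSO were co-added with 17beta-estradiol to ER-alpha-bla HEK293 cells (2% charcoal-stripped serum) and left 18 h at 37C. Reporter inhibition was measured as FRET fluorescence after 2 h LiveBLAzer substrate at room temperature.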

[4] = qHTS assay to identify small molecule antagonists of the estrogen receptor alpha (ER-alpha) signaling pathway - cell viability counter screen (AID 743074; calls by dose curve;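 further: HEK293 cells carrying ER-alpha-UAS-bla reporter stimulated with 17beta-estradiol; nearly all actives have a fitted effect of over 45% in size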)
[5] = biological target: Estrogen receptor (Homo sapiens) (UniProt P03372); assay: qHTS assay to identify small molecule agonists of the estrogen receptor alpha (ER-alpha) signaling pathway (AID 743075; calls by dose curve;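 further: HEK293 GripTite cells with ER-alpha and UAS-driven beta-lactamase reporter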)
[6] = biological target: Estrogen receptor (Homo sapiens) (UniProt P03372); assay: qHTS assay to identify small molecule agonists of the estrogen receptor alpha (ER-alpha) signaling pathway using the BG1 cell line (AID 743079); conditions: BG1Luc4E2 cells, ERE-luciferase agonist, 22 h; activation: at 70.3 µM (top of the series) unless noted; further: nearly all actives have a fitted effect of over 20% in size; further: potency means the concentration at half of the fitted maximal effect
[7] = qHTS assay to identify small molecule antagonists of the estrogen receptor alpha (ER-alpha) signaling pathway using the BG1 cell line (AID 743080; calls by dose curve;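 further: BG1 cells stimulated with 17beta-estradiol alongside compound; nearly all actives have a fitted effect of over 25% in size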)
How it was run: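 Seeding, 24 h rest, compound transfer from DMSO, 17beta-estradiol addition, 21.5 h incubation, CellTiter-Fluor (30 min, 37 C), then ONE-Glo (30 min, room temperature): this sequence was run on BG1-Luc-4E2 reporter cells.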

[8] = qHTS assay to identify small molecule antagonists of the estrogen receptor alpha (ER-alpha) signaling pathway using the BG1 cell line - cell viability counter screen (AID 743081);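 further: compound given together with 17beta-estradiol as the ER stimulus; nearly all actives have a fitted effect of over 45% in size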; further: potency means the concentration at half of the fitted maximal effect
[9] = biological target: Aromatase (Homo sapiens) (UniProt P11511); assay: qHTS assay to identify aromatase inhibitors (AID 743083); further: nearly all actives have a fitted effect of over 55% in size; further: potency means the concentration at half of the fitted maximal effect
Aromatase (Homo sapiens), sequence (P11511 whole entry, looked up): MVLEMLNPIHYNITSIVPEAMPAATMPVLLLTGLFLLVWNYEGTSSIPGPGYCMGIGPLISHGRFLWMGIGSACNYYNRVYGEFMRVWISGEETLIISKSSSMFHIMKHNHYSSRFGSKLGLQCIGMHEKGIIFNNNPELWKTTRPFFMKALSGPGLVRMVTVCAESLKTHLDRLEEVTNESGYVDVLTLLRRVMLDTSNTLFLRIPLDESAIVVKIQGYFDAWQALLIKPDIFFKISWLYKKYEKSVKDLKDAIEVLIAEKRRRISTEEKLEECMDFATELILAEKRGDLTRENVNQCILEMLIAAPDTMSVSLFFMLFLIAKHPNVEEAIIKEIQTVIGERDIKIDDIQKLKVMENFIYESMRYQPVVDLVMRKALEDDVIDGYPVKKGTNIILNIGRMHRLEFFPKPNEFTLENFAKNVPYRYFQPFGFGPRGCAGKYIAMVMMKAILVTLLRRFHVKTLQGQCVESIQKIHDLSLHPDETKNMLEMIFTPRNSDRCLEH

[10] = qHTS assay to identify aromatase inhibitors - cell viability counter screen (AID 743084);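 further: cells stimulated with testosterone during compound exposure; nearly all actives have a fitted effect of over 55% in size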; further: potency means the concentration at half of the fitted maximal effect
[11] = biological target: Aryl hydrocarbon receptor (Homo sapiens) (UniProt P35869); assay: qHTS assay to identify small molecule that activate the aryl hydrocarbon receptor (AhR) signaling pathway (AID 743085);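 further: HG2L7.5c1 human HepG2 liver cells with stably integrated DRE-driven firefly reporter; nearly all actives have a fitted effect of over 15% in size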
Aryl hydrocarbon receptor (Homo sapiens), sequence (P35869 whole entry, looked up): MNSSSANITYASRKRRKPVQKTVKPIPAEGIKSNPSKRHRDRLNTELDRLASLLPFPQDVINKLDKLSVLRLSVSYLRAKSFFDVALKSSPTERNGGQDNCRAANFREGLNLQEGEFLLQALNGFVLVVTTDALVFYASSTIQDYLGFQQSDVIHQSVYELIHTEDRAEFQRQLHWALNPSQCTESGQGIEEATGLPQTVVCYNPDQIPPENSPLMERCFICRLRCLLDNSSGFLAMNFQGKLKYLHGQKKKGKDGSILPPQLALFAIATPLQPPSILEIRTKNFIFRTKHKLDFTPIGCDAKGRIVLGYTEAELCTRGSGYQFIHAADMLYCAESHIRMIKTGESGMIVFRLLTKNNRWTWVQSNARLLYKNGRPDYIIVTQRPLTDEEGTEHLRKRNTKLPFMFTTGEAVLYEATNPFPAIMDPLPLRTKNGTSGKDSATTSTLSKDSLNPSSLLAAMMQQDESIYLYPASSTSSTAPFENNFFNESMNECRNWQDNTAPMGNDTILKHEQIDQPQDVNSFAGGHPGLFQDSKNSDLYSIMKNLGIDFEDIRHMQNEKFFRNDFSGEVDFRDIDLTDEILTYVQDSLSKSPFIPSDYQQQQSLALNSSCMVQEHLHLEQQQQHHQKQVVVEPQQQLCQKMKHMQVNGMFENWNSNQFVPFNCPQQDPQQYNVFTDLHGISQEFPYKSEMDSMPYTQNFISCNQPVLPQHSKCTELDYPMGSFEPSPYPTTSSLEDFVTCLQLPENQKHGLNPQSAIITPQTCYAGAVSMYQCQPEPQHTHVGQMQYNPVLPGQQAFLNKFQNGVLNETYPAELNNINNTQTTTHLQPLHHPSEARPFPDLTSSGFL
How it was run: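 Steps: seed HepG2-AhR-luc cells; allow 5 h at 37C; pin-transfer test compound or vehicle; incubate 24 h at 37C; add viability dye (30 min, 37C) and read fluorescence; add luciferase substrate (30 min, RT) and read luminescence.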

[12] = qHTS assay to identify small molecule that activate the aryl hydrocarbon receptor (AhR) signaling pathway - cell viability counter screen (AID 743086);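 further: HepG2 liver cells carrying the AhR DRE luciferase reporter; nearly all actives have a fitted effect of over 45% in size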
How it was run: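 Cytotoxicity counter screen: CellTiter-Fluor signal (30 min, 37 C) in 4000 HepG2 cells/well carrying the DRE-luciferase reporter, following 24 h compound exposure at 37 C.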

[13] = biological target: Peroxisome proliferator-activated receptor gamma (Homo sapiens) (UniProt P37231); assay: qHTS assay to identify small molecule agonists of the peroxisome proliferator-activated receptor gamma (PPARg) signaling pathway (AID 743094; active means well fitted activation curve with a large enough effect in the signal ratio in the repeat runs, not every such curve was filed as active; the % refers to the signal ratio; further: potency means the concentration at half of the fitted maximal effect)
Peroxisome proliferator-activated receptor gamma (Homo sapiens), sequence (P37231 whole entry, looked up): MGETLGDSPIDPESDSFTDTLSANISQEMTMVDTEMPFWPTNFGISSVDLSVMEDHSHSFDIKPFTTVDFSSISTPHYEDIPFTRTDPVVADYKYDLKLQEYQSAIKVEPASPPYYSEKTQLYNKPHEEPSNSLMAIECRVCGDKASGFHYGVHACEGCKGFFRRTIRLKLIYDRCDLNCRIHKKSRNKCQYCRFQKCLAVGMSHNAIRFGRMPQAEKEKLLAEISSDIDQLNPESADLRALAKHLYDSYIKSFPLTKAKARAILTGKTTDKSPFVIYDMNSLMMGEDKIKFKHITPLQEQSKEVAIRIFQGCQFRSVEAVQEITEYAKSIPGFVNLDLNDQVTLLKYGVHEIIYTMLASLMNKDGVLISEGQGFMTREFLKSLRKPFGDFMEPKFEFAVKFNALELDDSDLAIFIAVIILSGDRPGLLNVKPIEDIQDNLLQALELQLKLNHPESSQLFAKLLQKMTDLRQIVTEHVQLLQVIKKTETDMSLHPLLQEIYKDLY
How it was run: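 Agonism was assessed in a beta-lactamase reporter system, HEK293H cells with a stably integrated UAS-bla construct under PPARg control; the 17 h treatment at 37C preceded a 1 h room-temperature FRET substrate read.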

[14] = biological target: Peroxisome proliferator-activated receptor gamma (Homo sapiens) (UniProt P37231); assay: qHTS assay to identify small molecule antagonists of the peroxisome proliferator-activated receptor gamma (PPARg) signaling pathway (AID 743191; calls by dose curve; further: nearly all actives have a fitted effect of over 30% in size; further: potency means the concentration at half of the fitted maximal effect)
How it was run: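 Beta-lactamase reporter under UAS control in HEK293H PPARg-bla cells; compound treatment 17 h at 37C. Read-out: fluorescence intensity after 1 h room-temperature incubation with LiveBLAzer B/G FRET substrate.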

[15] = qHTS assay to identify small molecule antagonists of the peroxisome proliferator-activated receptor gamma (PPARg) signaling pathway - cell viability counter screen (AID 743194); conditions: Potency: co-treated with 50 nM rosiglitazone unless noted; further: nearly all actives have a fitted effect of over 55% in size; further: potency means the concentration at half of the fitted maximal effect
How it was run: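 Viability was measured as CellTiter-Glo luminescence in GeneBLAzer PPARg UAS-bla HEK293H cells. These cells had been exposed 17 h at 37 C to compounds together with rosiglitazone at 50 nM final, with the beta-lactamase readout taken in the same wells.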

[16] = qHTS assay for small molecule agonists of the antioxidant response element (ARE) signaling pathway (AID 743202; active means well fitted activation curve with a large enough effect in the signal ratio in the repeat runs, not every such curve was filed as active; the % refers to the signal ratio)
How it was run: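 After 16 hours of compound treatment at 37 C, HepG2 cells with a stably integrated ARE-driven beta-lactamase reporter were loaded 2 hours at room temperature with LiveBLAzer B/G FRET substrate and fluorescence intensity measured.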

[17] = qHTS assay for small molecule activators of the heat shock response signaling pathway - cell viability counter screen (AID 743209); further: nearly all actives have a fitted effect of over 50% in size
How it was run: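 Compounds dissolved in DMSO were added to overnight-plated HSE-bla HeLa cells and left 5 h at 37 C. Cell viability was quantified by luminescence using CellTiter-Glo.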

[18] = qHTS assay for small molecule activators of the heat shock response signaling pathway (AID 743210; active means well fitted activation curve with a large enough effect in the signal ratio in the repeat runs, with a control signal flat, not every such curve was filed as active; the % refers to the signal ratio; further: potency means the concentration at half of the fitted maximal effect)
How it was run: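 Compound exposure lasted 5 h at 37 C in HeLa cells carrying a heat-shock-element-driven beta-lactamase reporter. Read-out: fluorescence intensity after 2.5 h room-temperature loading with LiveBLAzer B/G FRET substrate.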

[19] = qHTS assay to identify small molecule antagonists of the thyroid receptor (TR) signaling pathway - cell viability counter screen (AID 743064); further: nearly all actives have a fitted effect of over 50% in size
How it was run: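 Plate GH3.TRE-Luc cells; incubate 4 h at 37 °C; add compound, then T3 to 1 nM final; incubate 23.5 h; add CellTiter-Fluor; incubate 30 min at 37 °C, 5% CO2; read fluorescence.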

[20] = qHTS assay for small molecule agonists of the antioxidant response element (ARE) signaling pathway - cell viability counter screen (AID 743203; calls by dose curve; further: nearly all actives have a fitted effect of over 55% in size; further: potency means the concentration at half of the fitted maximal effect)
How it was run: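 ATP content via CellTiter-Glo luminescence served as the viability measure. Cells: ARE-bla HepG2, 2,000 per well. Exposure: 16 hrs, 37C/5% CO2.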

Measured: Potency

N#CCC(=O)O
not listed: [19] | [20]
inactive: all other assays above

Cc1cc(C)cc(O)c1
not listed: [14] | [19] | [20]
inactive: all other assays above

C[n+]1ccn(CCO)c1
inactive: [19] | [2] | [4] | [7] | [8] | [9] | [10] | [12] | [13] | [14] | [17]

CN1CCCC1=O
not listed: [16] | [19] | [20]
inactive: all other assays above

CC[N+](CC)(CC(=O)Nc1c(C)cccc1C)Cc1ccccc1
inactive: [19] | [4] | [8] | [9] | [10] | [12] | [13] | [14] | [16] | [20] | [17]

COc1ccc([C@@H]2CC(=O)c3c(O)cc(O[C@@H]4O[C@H](CO[C@@H]5O[C@@H](C)[C@H](O)[C@@H](O)[C@H]5O)[C@@H](O)[C@H](O)[C@H]4O)cc3O2)cc1OC
not listed: [15] | [19]
inactive: all other assays above

CN=C(NC#N)NCCSCc1nc[nH]c1C
not listed: [1] | [15] | [16] | [19]
inactive: all other assays above

Clc1cccc(Cl)c1NC1=NCCN1
not listed: [3] | [5] | [6] | [7] | [13] | [14] | [15] | [19]
inactive: all other assays above

CCc1cccc(O)c1
not listed: [1] | [15] | [16] | [19] | [20]
inactive: all other assays above

Cc1ccc(C)c(S(=O)(=O)O)c1
not listed: [3] | [5] | [6] | [7] | [11] | [14] | [19]
inactive: all other assays above

Nc1nc(N)c2nc(-c3ccccc3)c(N)nc2n1
active: [1] 55.1 µM and 54.5 µM | [13] 23.9 µM | [20] 27.6 µM and 17.2 µM | [18] 37.1 µM and 29.7 µM and 26.6 µM
inactive and 68.6 µM (active): [6]
inactive: [2] | [9] | [12] | [17]

COc1cc(NC(=O)CC(C)=O)c(OC)cc1Cl
active: [14] 19.5 µM
inactive and 12.2 µM (active): [9]
not listed: [1] | [3] | [11] | [16] | [19] | [20]
inactive: all other assays above

OCCOCCOCCOCCOCCO
inactive: [2] | [4] | [8] | [9] | [10] | [12] | [15] | [17] | [18]

OC1CCCCC1
not listed: [11] | [19] | [20]
inactive: all other assays above

CCCCCNCCCCC
not listed: [3] | [5] | [6] | [7] | [11] | [19]
inactive: all other assays above

CC1=CC(=O)CC(C)(C)C1
not listed: [1] | [3] | [5] | [6] | [7] | [18] | [19] | [20]
inactive: all other assays above

c1cnc2c(c1)ccc1cccnc12
inactive: [2] | [4] | [12] | [13] | [17]
active: [8] 15.5 µM | [9] 6.17 µM and 6.86 µM and 9.69 µM | [10] 5.5 µM | [14] 1.56 µM | [15] 1.23 µM

CC/C(C)=N/O
inactive: [2] | [4] | [8] | [12] | [17] | [18]

CCn1cc(C(=O)O)c(=O)c2cc3c(cc21)OCO3
inactive: [1] | [2] | [4] | [8] | [9] | [10] | [12] | [15] | [20] | [17] | [18]

CC(=O)OCCC(C)C
not listed: [3] | [5] | [6] | [7] | [15] | [16] | [19] | [20]
inactive: all other assays above

O=[N+]([O-])c1ccccc1C(F)(F)F
not listed: [11] | [15] | [16] | [19] | [20]
inactive: all other assays above

COc1c(Cl)ccc(Cl)c1C(=O)O
not listed: [11] | [15] | [19]
inactive: all other assays above

COC(=O)/C=C\C(=O)OC
inactive: [1] | [2] | [4] | [8] | [12] | [15] | [20] | [17] | [18]
